In all, about 310,000 compounds went through this assay and about 2,200 (0.71%) showed an effect of 50% or more. Effects have a minus sign here. The full list was thinned out, with strong results kept by preference.
target: human ether-à-go-go-related gene (hERG) potassium channel (human, UniProt Q12809); test: primary screen, population patch clamp on CHO cells stably expressing hERG; higher = less effect of the substance
Description: Briefly, Chinese hamster ovary (CHO) cells stably expressing the hERG channel were dislodged from tissue culture flasks and dispensed into PPC plates. […] During the recording, background leak currents were estimated by a 100 ms step to -80 mV from an initial holding potential of -70 mV and subtracted from the subsequent current measurement. The campaign was conducted in two phases using slight differences in recording protocol. In the first phase, the initial voltage pulse used a 100 ms step to -30 mV from a holding potential of -70 mV, a 2 s conditioning step to +25 mV, and a 2 s test step to -30 mV. During the second phase of the screen, the potential during the conditioning step was raised to +45 mV. In both phases of the campaign, a secondary voltage pulse was applied using the same parameters as the second phase initial pulse. The initial and secondary pulses were applied in the absence of compound, and upon application of 1 μM and 10 μM test concentrations. Small molecule effects on hERG current density were quantified by […].

Chain of human ether-à-go-go-related gene (hERG) potassium channel (Q12809 whole entry, looked up): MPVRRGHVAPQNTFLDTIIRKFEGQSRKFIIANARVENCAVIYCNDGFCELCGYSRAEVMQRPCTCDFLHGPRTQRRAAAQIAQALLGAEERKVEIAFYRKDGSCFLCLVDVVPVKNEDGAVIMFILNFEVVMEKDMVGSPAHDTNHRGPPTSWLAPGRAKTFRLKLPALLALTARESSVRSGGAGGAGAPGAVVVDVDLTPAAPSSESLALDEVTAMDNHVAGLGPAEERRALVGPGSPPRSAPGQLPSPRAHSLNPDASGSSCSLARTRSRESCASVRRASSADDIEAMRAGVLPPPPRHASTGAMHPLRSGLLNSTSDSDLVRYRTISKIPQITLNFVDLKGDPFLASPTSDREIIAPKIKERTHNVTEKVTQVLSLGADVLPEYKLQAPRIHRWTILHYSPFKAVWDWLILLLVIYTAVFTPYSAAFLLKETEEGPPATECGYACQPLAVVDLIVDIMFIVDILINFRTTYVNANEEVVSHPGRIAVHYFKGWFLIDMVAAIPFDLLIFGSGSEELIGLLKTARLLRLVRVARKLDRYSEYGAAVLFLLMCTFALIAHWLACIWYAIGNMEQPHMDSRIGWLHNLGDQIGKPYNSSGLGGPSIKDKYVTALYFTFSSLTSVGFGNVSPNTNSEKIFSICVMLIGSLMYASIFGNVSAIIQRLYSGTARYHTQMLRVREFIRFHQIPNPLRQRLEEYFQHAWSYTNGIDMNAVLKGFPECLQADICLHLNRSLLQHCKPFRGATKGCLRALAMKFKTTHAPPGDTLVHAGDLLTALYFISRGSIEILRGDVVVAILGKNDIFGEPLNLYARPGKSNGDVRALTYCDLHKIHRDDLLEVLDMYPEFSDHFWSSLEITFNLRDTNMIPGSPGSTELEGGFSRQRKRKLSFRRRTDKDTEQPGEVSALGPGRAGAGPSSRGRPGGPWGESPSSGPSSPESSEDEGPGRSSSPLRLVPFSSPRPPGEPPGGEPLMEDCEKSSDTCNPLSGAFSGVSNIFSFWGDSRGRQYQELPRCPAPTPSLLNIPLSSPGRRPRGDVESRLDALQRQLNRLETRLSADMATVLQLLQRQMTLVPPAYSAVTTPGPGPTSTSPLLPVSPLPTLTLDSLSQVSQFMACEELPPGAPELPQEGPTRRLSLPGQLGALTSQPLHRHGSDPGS

| SMILES | hERG current change (%, negative = inhibition) at 1uM |
| --- | --- |
| COc1cccc(N2CC(O)=C(c3nc4ccccc4c(=O)[nH]3)C2=N)c1 | 6.93% |
| CN1CCN(c2ccccc2NC(=O)c2cccc([N+](=O)[O-])c2)CC1 | -67.1% |
| CN1CCN(C(=O)c2cnn(-c3ccccc3)c2NC(=O)c2ccc(Br)cc2)CC1 | -88.5% |
| CCOC(=O)C1CCN(c2c(NCCCN3CCN(Cc4ccccc4)CC3)c(=O)c2=O)CC1 | 14.3% |
| O=C(CSc1nc(O)cc(=O)[nH]1)Nc1ccc2c(c1)CCC2 | 18.4% |
| CCOCCCn1c(=NC(C)=O)c(C(=O)OCC)cc2c(=O)n3ccccc3nc21 | -4.7% |
| O=S(=O)(Nc1ccc(N2CCOCC2)cc1)c1cc(Cl)ccc1Cl | 7.82% |
| O=S(=O)(Nc1nc2ccccc2nc1Cl)c1ccc2c(c1)OCCO2 | 8.99% |
| CCOc1ccc(/C=N/NC(=O)c2cccc3ccccc23)c(OCC)c1 | 13.6% |
| O=[N+]([O-])c1ccccc1/C=C/C=N/N1CCCCC1 | 13% |
| COc1cccc(CN2CCCC(C(=O)c3ccc4c(c3)OCO4)C2)c1O (stereo not drawn) | -44.6% |
| CCCNC(=O)CN(Cc1ccccc1F)S(=O)(=O)c1ccc(C)cc1 | 5.85% |
| O=C(/C=C/c1ccccc1)NC(=S)Nc1ncccn1 | 14.1% |
| CCN(CC)CCn1c(=N)n(CC(O)COc2ccccc2)c2ccccc21.Cl (stereo not drawn) | -20.5% |
| COc1cc(C(=O)O)c2c(c1C)OC(=O)c1c(C)cc(O)c(C=O)c1O2 | 22.5% |
| COCCN1C(=O)N[C@H](c2cccc(C(F)(F)F)c2)C(C(=O)OC)=C1C | 5.44% |
| O=C(CSc1ccc2nnc(-c3ccccn3)n2n1)Nc1ccc2c(c1)OCO2 | 2.61% |
| COc1ccccc1N1CCN(CCCCOc2cccc3ccccc23)CC1.Cl | 9.44% |
| Brc1ccc(-c2cn3c(n2)CCc2ccc4cccnc4c2-3)cc1 | 10.5% |
| COc1ccc(C(=O)C2CCN(C(=S)Nc3ccc(F)cc3)CC2)cc1 | -6.05% |
| COc1ccc(CNCc2c(F)cccc2F)cc1OC.O=C(O)C(=O)O | 14.6% |
| CCN1CCN(C(c2ccc(OC)cc2)C(O)C(=O)c2c[nH]c3ccccc23)CC1 (stereo not drawn) | -64.4% |
| COc1cccc(CN2C(=NC(=O)C3CC3)SC3CS(=O)(=O)CC32)c1 (stereo not drawn) | 14.8% |

| SMILES | hERG current change (%, negative = inhibition) at 1uM |
| --- | --- |
| C#Cc1ccc(CN2CCN(CCCc3ccccc3)C(CCO)C2)cc1 (stereo not drawn) | -14.1% |
| Cc1csc2ncnc(NC3CCN(Cc4ccccc4)CC3)c12 | -35.4% |
| O=c1cc(CN2CCN(Cc3ccccc3)CC2)c2cc(O)ccc2o1 | -39.4% |
| COCCn1c(=N)c(C(=O)NCCc2ccccc2)cc2c(=O)n3cccc(C)c3nc21 | -86.1% |
| Cc1ccc2nc(N3CCN(C(=O)c4ccco4)CC3)sc2c1 | -7.42% |
| CCOC(=O)c1ccc(NC(=S)N(CCN2CCCCCC2)Cc2cccs2)cc1 | 8.82% |
| CN1CCN(C(=O)/C(=C/c2ccc(N(C)C)cc2)NC(=O)c2ccccc2)CC1 | 7.18% |
| Cc1c(C(=O)Nc2c(F)cccc2F)sc2ncnc(N3CCN(c4ccccc4)CC3)c12 | 4.01% |
| O=[N+]([O-])c1ccccc1NC1CCN(Cc2ccccc2)CC1 | -26.7% |
| CCN1CCN(CCNC(=O)C2CCCN(Cc3nc(-c4cccc(Cl)c4)oc3C)C2)CC1 (stereo not drawn) | 3.86% |
| COc1ccc(CCNC(=O)c2cc3c(=O)n4ccccc4nc3n(CCN3CCOCC3)c2=N)cc1 | -82% |
| CN(C)C1=NC[C@H](Cc2ccccc2)N1CCCC1CCCC1 | -56.8% |
| O=C(CSc1nnc(-c2ccc(Br)cc2)n1CCc1ccccc1)NC1CCS(=O)(=O)C1 (stereo not drawn) | -60.7% |
| O=C(C1CCCN(S(=O)(=O)c2cccc3cccnc23)C1)N1CCN(c2ccc(F)cc2)CC1 (stereo not drawn) | -50.1% |
| Oc1ccc(/C=N/Nc2ccc(C(F)(F)F)cn2)cc1 | 7.84% |
| Cc1nonc1OCCN1CCN(c2ccccc2[N+](=O)[O-])CC1.Cl | -2.31% |
| Cc1cc2c(cc1S(=O)(=O)NC1CCCCC1C)OCC(=O)N2 (stereo not drawn) | 5.01% |
| Cc1coc2cc3oc(=O)c(CC(=O)N4C[C@H]5C[C@@H](C4)c4cccc(=O)n4C5)c(C)c3cc12 | 4% |
| CN(C(=O)c1ccc(Cl)cc1)C1=CCCCC1CCC#N (stereo not drawn) | 0.644% |
| CCOCCCN(C)C1CCN(C(=O)c2oc3ccccc3c2NC(=O)COc2ccc(F)cc2)CC1 | -85.9% |
| COc1ccc(F)cc1C(=O)C1CCCN(Cc2cccn2-c2cccnc2)C1 (stereo not drawn) | 5.09% |
| CC(C)C(NC(=O)OCc1ccccc1)C(=O)OCC(=O)NC1CC1 (stereo not drawn) | 11.3% |

Reference: PMC4336329 (PLoS ONE, 2015)
